# Data published in the supplement of paper PMC8728848.
# This excerpt belongs to a sample that is enriched for the strongest signals.
# Assays:
# Experiment in all cases: glycan array binding signal (z-score within array); higher = stronger binding
# Settings in all cases: glycan notation: IUPAC condensed, linker removed; mutation: R74S
# [1] = target: Fuc(a1-2)Gal(b1-3)GlcNAc(b1-3)[Neu5Ac(a2-6)Gal(b1-4)GlcNAc(b1-6)]Gal(b1-4)Glc
# In short: (§1)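 From the Consortium for Functional Glycomics database, 3228 arrays were curated, keeping only those whose protein sequence was available. Binding is given as a within-array Z-score averaged across arrays sharing a protein sequence and across linkers. Negative Z-scores can be read as non-binding.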
# Fuc(a1-2)Gal(b1-4)GlcNAc = target: Fuc(a1-2)Gal(b1-4)GlcNAc
# In short: as §1
# [2] = target: Fuc(a1-2)Gal(b1-4)GlcNAc(b1-2)Man(a1-3)[Fuc(a1-2)Gal(b1-4)GlcNAc(b1-2)Man(a1-6)]Man(b1-4)GlcNAc(b1-4)[Fuc(a1-6)]GlcNAc
# In short: as §1
# [3] = target: Fuc(a1-2)Gal(b1-4)GlcNAc(b1-3)Gal(b1-4)GlcNAc(b1-2)Man(a1-3)[Fuc(a1-2)Gal(b1-4)GlcNAc(b1-3)Gal(b1-4)GlcNAc(b1-2)Man(a1-6)]Man(b1-4)GlcNAc(b1-4)GlcNAc
# In short: as §1
# [4] = target: Fuc(a1-2)Gal(b1-4)GlcNAc(b1-6)GalNAc
# In short: as §1
# [5] = target: Fuc(a1-2)Gal(b1-4)[Fuc(a1-3)]GlcNAc(b1-3)Gal(b1-4)[Fuc(a1-3)]GlcNAc(b1-3)Gal(b1-4)[Fuc(a1-3)]GlcNAc
# In short: as §1
# [6] = target: Fuc(a1-2)Gal6S(b1-4)Glc6S
# In short: as §1
# [7] = target: Fuc(a1-2)[Gal(a1-3)]Gal(b1-3)GlcNAc(b1-6)GalNAc
# In short: as §1
# [8] = target: Fuc(a1-2)[Gal(a1-3)]Gal(b1-4)GlcNAc
# In short: as §1
# [9] = target: Fuc(a1-2)[GalNAc(a1-3)]Gal(b1-3)GlcNAc(b1-2)Man(a1-3)[Fuc(a1-2)[GalNAc(a1-3)]Gal(b1-3)GlcNAc(b1-2)Man(a1-6)]Man(b1-4)GlcNAc(b1-4)GlcNAc
# In short: as §1
# [10] = target: Fuc(a1-2)[GalNAc(a1-3)]Gal(b1-4)GlcNAc(b1-3)Gal(b1-4)GlcNAc(b1-3)Gal(b1-4)GlcNAc
# In short: as §1
# [11] = target: Fuc(a1-3)[Gal(b1-4)]GlcNAc(b1-6)[Gal(b1-3)GlcNAc(b1-3)]Gal(b1-4)Glc
# In short: as §1
# Gal(a1-3)Gal(b1-4)Glc = target: Gal(a1-3)Gal(b1-4)Glc
# In short: as §1
# [12] = target: Gal(a1-4)Gal(b1-3)GlcNAc(b1-2)Man(a1-3)[Gal(a1-4)Gal(b1-3)GlcNAc(b1-2)Man(a1-6)]Man(b1-4)GlcNAc(b1-4)GlcNAc
# In short: as §1
# Gal(b1-3)Gal(b1-4)GlcNAc = target: Gal(b1-3)Gal(b1-4)GlcNAc
# In short: as §1
# Gal(b1-3)GalNAc = target: Gal(b1-3)GalNAc
# In short: as §1
# [13] = target: Gal(b1-3)GlcNAc(b1-2)Man(a1-3)[Gal(b1-3)GlcNAc(b1-2)Man(a1-6)]Man(b1-4)GlcNAc(b1-4)[Fuc(a1-6)]GlcNAc
# In short: as §1
# Gal(b1-3)GlcNAc6S = target: Gal(b1-3)GlcNAc6S
# In short: as §1
# [14] = target: Gal(b1-3)[Fuc(a1-4)]GlcNAc(b1-6)GalNAc
# In short: as §1
# [15] = target: Gal(b1-3)[Neu5Ac(a2-6)]GlcNAc(b1-4)Gal(b1-4)Glc
# In short: as §1
# [16] = target: Gal(b1-4)GalNAc(a1-3)[Fuc(a1-2)]Gal(b1-4)GlcNAc
# In short: as §1
# [17] = target: Gal(b1-4)GlcNAc(b1-3)Gal(b1-4)GlcNAc(b1-2)Man(a1-3)[Gal(b1-4)GlcNAc(b1-3)Gal(b1-4)GlcNAc(b1-2)Man(a1-6)]Man(b1-4)GlcNAc(b1-4)GlcNAc
# In short: as §1
# [18] = target: Gal(b1-4)GlcNAc(b1-3)Gal(b1-4)GlcNAc(b1-2)[Gal(b1-4)GlcNAc(b1-3)Gal(b1-4)GlcNAc(b1-6)]Man(a1-6)[Gal(b1-4)GlcNAc(b1-3)Gal(b1-4)GlcNAc(b1-2)Man(a1-3)]Man(b1-4)GlcNAc(b1-4)GlcNAc
# In short: as §1
# [19] = target: Gal(b1-4)GlcNAc(b1-3)Gal(b1-4)GlcNAc(b1-3)Gal(b1-4)GlcNAc(b1-2)[Gal(b1-4)GlcNAc(b1-3)Gal(b1-4)GlcNAc(b1-3)Gal(b1-4)GlcNAc(b1-6)]Man(a1-6)[Gal(b1-4)GlcNAc(b1-3)Gal(b1-4)GlcNAc(b1-3)Gal(b1-4)GlcNAc(b1-2)Man(a1-3)]Man(b1-4)GlcNAc(b1-4)[Fuc(a1-6)]GlcNAc
# In short: as §1
# [20] = target: Gal(b1-4)GlcNAc(b1-3)Gal(b1-4)GlcNAc(b1-3)Gal(b1-4)GlcNAc(b1-3)Gal(b1-4)GlcNAc(b1-2)Man(a1-3)[Gal(b1-4)GlcNAc(b1-3)Gal(b1-4)GlcNAc(b1-3)Gal(b1-4)GlcNAc(b1-3)Gal(b1-4)GlcNAc(b1-2)Man(a1-6)]Man(b1-4)GlcNAc(b1-4)GlcNAc
# In short: as §1
binder,measurement,setting,value
Gal 7 (Homo sapiens) (protein) MSNVPHKSSLPEGIRPGTVLRIRGLVPPNASRFHVNLLCGEEGGSDAALHFNPRLDTSEVVFNSKEGGSWGREESGPGVPFGRGQPFEVLIIASDDGFKAVVGDAQYHHFRHRLPLARVRLVEVGGDVQLDSVRIF,glycan array binding signal (z-score),[1],0.022
same,glycan array binding signal (z-score),Fuc(a1-2)Gal(b1-4)GlcNAc,-0.214
same,glycan array binding signal (z-score),[2],1.07
same,glycan array binding signal (z-score),[3],13.1
same,glycan array binding signal (z-score),[4],0.439
same,glycan array binding signal (z-score),[5],0.209
same,glycan array binding signal (z-score),[6],0.38
same,glycan array binding signal (z-score),[7],-0.325
same,glycan array binding signal (z-score),[8],-0.56
same,glycan array binding signal (z-score),[9],-0.27
same,glycan array binding signal (z-score),[10],-0.239
same,glycan array binding signal (z-score),[11],0.106
same,glycan array binding signal (z-score),Gal(a1-3)Gal(b1-4)Glc,0.28
same,glycan array binding signal (z-score),[12],-0.347
same,glycan array binding signal (z-score),Gal(b1-3)Gal(b1-4)GlcNAc,-0.425
same,glycan array binding signal (z-score),Gal(b1-3)GalNAc,-0.37
same,glycan array binding signal (z-score),[13],0.404
same,glycan array binding signal (z-score),Gal(b1-3)GlcNAc6S,-0.422
same,glycan array binding signal (z-score),[14],-0.149
same,glycan array binding signal (z-score),[15],-0.354
same,glycan array binding signal (z-score),[16],-0.282
same,glycan array binding signal (z-score),[17],3.67
same,glycan array binding signal (z-score),[18],1.49
same,glycan array binding signal (z-score),[19],3.31
same,glycan array binding signal (z-score),[20],5.53
